Assay results: PubChem BioAssay (Tox21)
Inconclusive results are not listed. The source made the active and inactive calls. Unless noted, calls follow the shape of the full dose curve.

Legend:
[1] = qHTS assay to identify small molecule antagonists of the vitamin D receptor (VDR) signaling pathway - cell viability counter screen (AID 743225; active = well fitted curve in the direction sought with a large enough effect in the repeat runs; an effect the other way counts as inactive or inconclusive; also: % is scaled to controls: 0 for no effect and ±100 for the full control effect; nearly all actives have a fitted effect of over 50% in size)
In short: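 Cytotoxicity toward the VDR-bla HEK 293T line was scored by ATP-based CellTiter-Glo luminescence, read in the wells already used for the beta-lactamase readout after 16 h compound treatment under 3 nM 1-alpha,25-dihydroxyvitamin D3 stimulation.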

[2] = qHTS assay to identify small molecule agonists of the NFkB signaling pathway (AID 1159509; active = well fitted curve in the direction sought with a large enough effect in the signal ratio in the repeat runs, not every such curve was filed as active; the % refers to the signal ratio; also: series mostly up to about 61 µM; % is scaled to controls: 0 for no effect and ±100 for the full control effect)
In short: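 After overnight attachment, reporter cells received test compounds, DMSO or positive controls and were incubated 5 hr at 37 C. FRET substrate was then added for 1.5 hr at room temperature before dual-emission fluorescence reading.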

[3] = qHTS assay to identify small molecule agonists of the endoplasmic reticulum stress response signaling pathway (AID 1159516; active = well fitted activation curve with a large enough effect in the signal ratio in the repeat runs, not every such curve was filed as active; the % refers to the signal ratio; also: % is scaled to controls: 0 for no effect and ±100 for the full control effect)
In short: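 Tox21 10K library screened in quantitative HTS format on ESRE-bla HeLa cells, a beta-lactamase reporter under ER stress response element control; 5 hr treatment, FRET read.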

[4] = qHTS assay to identify small molecule agonists of the endoplasmic reticulum stress response signaling pathway - cell viability counter screen (AID 1159517); also: series mostly up to about 61 µM; % is scaled to controls: 0 for no effect and ±100 for the full control effect; nearly all actives have a fitted effect of over 50% in size
In short: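 Luminescence readout: CellTiter-Glo, 30 min RT, same wells as the ESRE-bla reporter read. HeLa ESRE-bla, 1,500 cells/well, o/n 37 C; cpd 5 hr 37 C/5% CO2.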

[5] = molecular target: Nuclear receptor ROR-gamma (Homo sapiens) (UniProt P51449); assay: qHTS assay to identify small molecule antagonists of the retinoid-related orphan receptor gamma (ROR-gamma) signaling pathway (AID 1159521; active = well fitted curve in the direction sought with a large enough effect in the repeat runs; an effect the other way counts as inactive or inconclusive;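 also: CHO cells with doxycycline inducible ROR-gamma driving an RORE luciferase reporter; top concentration of the series differs between compounds; % is scaled to controls: 0 for no effect and ±100 for the full control effect; nearly all actives have a fitted effect of over 50% in size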)
In short: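 Readout: ONE-Glo luciferase luminescence, 30 min at room temperature. System: Tet-on RORγ CHO, RORE-LUC. Sequence: compound 2 h, doxycycline 1 uM final, 16 h at 37 C.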

[6] = qHTS assay to identify small molecule agonists of the AP-1 signaling pathway - cell viability counter screen (AID 1159525); also: nearly all actives have a fitted effect of over 55% in size
In short: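 ME-180 AP-1-bla, 2500 cells/well, Opti-MEM + 0.5% dialyzed FBS; overnight 37 °C; cpd 15-pt titration, 5 h 37 °C; CellTiter-Glo 30 min RT; luminescence read; normalised to TOAB and DMSO controls.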

[7] = qHTS assay to identify small molecule agonists of the AP-1 signaling pathway (AID 1159526); also: % is scaled to controls: 0 for no effect and ±100 for the full control effect
[8] = molecular target: Retinoic acid receptor RXR-alpha (Homo sapiens) (UniProt P19793); assay: qHTS assay to identify small molecule agonists of the RXR signaling pathway (AID 1159527); also: nearly all actives have a fitted effect of over 35% in size; also: potency is read from the fitted curve at half-maximal effect; as to activation: % is scaled to controls: 0 for no effect and ±100 for the full control effect
In short: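 Reporter activation is measured as beta-lactamase activity via FRET substrate cleavage (emission 460/530 nm) in HEK 293T cells expressing an RXR-alpha-driven bla construct, following 16 hr compound exposure at 37 C.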

[9] = qHTS assay to identify small molecule antagonists of the retinoid-related orphan receptor gamma (ROR-gamma) signaling pathway - cell viability counter screen (AID 1159520; active = well fitted curve in the direction sought with a large enough effect in the repeat runs; an effect the other way counts as inactive or inconclusive; also: % is scaled to controls: 0 for no effect and ±100 for the full control effect; nearly all actives have a fitted effect of over 50% in size)
In short: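 Tet-on ROR gamma CHO cells (1,000/well) were plated 4 hr, given compounds in DMSO for 2 hr at 37 C, then induced with 1 uM final doxycycline for 16 hr. Viability was read as ATP by CellTiter-Glo luminescence after 30 min.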

[10] = qHTS assay to identify small molecule agonists of the NFkB signaling pathway - cell viability counter screen (AID 1159515); also: series mostly up to about 61 µM; % is scaled to controls: 0 for no effect and ±100 for the full control effect; nearly all actives have a fitted effect of over 55% in size
In short: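 Multiplexed viability readout: after the 5 hr compound exposure and 1.5 hr FRET substrate step, CellTiter-Glo reagent went into the same NFkB-bla ME-180 wells; ATP luminescence was measured after 30 min at room temperature.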

Chain of Retinoic acid receptor RXR-alpha (Homo sapiens) (P19793 whole entry, looked up): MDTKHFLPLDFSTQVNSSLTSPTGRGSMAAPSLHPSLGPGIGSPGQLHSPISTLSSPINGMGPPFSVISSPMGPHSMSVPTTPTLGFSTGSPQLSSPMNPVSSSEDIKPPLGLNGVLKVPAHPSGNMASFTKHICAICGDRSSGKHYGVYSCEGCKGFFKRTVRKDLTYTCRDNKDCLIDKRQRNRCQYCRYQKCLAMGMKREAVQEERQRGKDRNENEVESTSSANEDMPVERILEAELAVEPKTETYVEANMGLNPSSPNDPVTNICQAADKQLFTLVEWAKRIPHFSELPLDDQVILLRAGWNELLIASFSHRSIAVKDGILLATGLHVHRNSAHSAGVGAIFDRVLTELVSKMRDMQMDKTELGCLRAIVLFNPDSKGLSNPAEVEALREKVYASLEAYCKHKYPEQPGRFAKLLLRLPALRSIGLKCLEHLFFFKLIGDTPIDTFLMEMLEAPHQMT

CC[C@@H](CO)NC(=O)[C@@H]1C=C2c3cccc4[nH]cc(c34)C[C@H]2N(C)C1
inactive: Potency [1] | outcome [2] | outcome [3] | Potency [4] | Potency [5] | Potency [6] | outcome [7] | Potency [8]

ClCCN1CCCC1
inactive: Potency [1] | outcome [2] | outcome [3] | Potency [4] | Potency [9] | Potency [5] | Potency [6] | outcome [7] | Potency [8]

C=CCN1CC[C@]23CCCC[C@H]2[C@H]1Cc1ccc(O)cc13
inactive: Potency [1] | outcome [2] | outcome [3] | Potency [4] | Potency [9] | Potency [5] | Potency [6] | outcome [7] | Potency [8]

Cc1ccc2cc(C)ccc2c1
inactive: Potency [1] | outcome [2] | outcome [3] | Potency [4] | Potency [9] | Potency [5] | Potency [6] | outcome [7]

O=C(O)C(Cl)Br (stereo unspecified)
inactive: outcome [2] | outcome [3] | Potency [4] | Potency [5] | Potency [6] | outcome [7] | Potency [8]

CC(C)(C)NC[C@H](O)c1ccc(O)cc1Cl
inactive: Potency [1] | outcome [2] | outcome [3] | Potency [4] | Potency [5] | Potency [6] | outcome [7] | Potency [8]

CC(Cc1ccccc1)NCCn1cnc2c1c(=O)n(C)c(=O)n2C (stereo unspecified)
inactive: Potency [1] | outcome [2] | outcome [3] | Potency [4] | Potency [9] | Potency [5] | Potency [6] | outcome [7] | Potency [8]

Clc1nc(Cl)nc(Nc2ccccc2Cl)n1
inactive: Potency [1] | outcome [2] | outcome [3] | Potency [4] | Potency [9] | Potency [5] | Potency [6] | outcome [7] | Potency [8]

N#CN=C1SCCN1Cc1ccc(Cl)nc1
inactive: Potency [1] | outcome [2] | outcome [3] | Potency [4] | Potency [9] | Potency [5] | Potency [6] | outcome [7]
active: Potency [8] 38.9 µM

O=C(Cl)CCl
inactive: Potency [1] | outcome [2] | outcome [3] | Potency [4] | Potency [9] | Potency [5] | Potency [6] | outcome [7]

C[C@@H](N)[C@@H](O)c1ccccc1
inactive: Potency [1] | outcome [2] | outcome [3] | Potency [4] | Potency [9] | Potency [5] | Potency [6] | outcome [7]

CC(C)(C1CCC(O)CC1)C1CCC(O)CC1 (stereo unspecified)
inactive: Potency [1] | outcome [2] | outcome [3] | Potency [4] | Potency [9] | Potency [5] | Potency [6] | outcome [7] | Potency [8]

CS(=O)(=O)c1ccc(C(=O)C2C(=O)CCCC2=O)c(Cl)c1COCC(F)(F)F
inactive: Potency [1] | outcome [2] | outcome [3] | Potency [4] | Potency [9] | Potency [5] | Potency [6] | outcome [7] | Potency [8]

[O-][Br+2]([O-])O
inactive: Potency [1] | outcome [2] | outcome [3] | Potency [4] | Potency [5] | Potency [6] | outcome [7] | Potency [8]

CC[C@@H](CO)NC(=O)[C@@H]1C=C2c3cccc4c3c(cn4C)C[C@H]2N(C)C1
inactive: Potency [1] | outcome [2] | outcome [3] | Potency [4] | Potency [5] | outcome [7] | Potency [8]

CC(C)[C@]12CC(=O)[C@H](C)[C@H]1C2
inactive: Potency [1] | outcome [2] | outcome [3] | Potency [4] | Potency [9] | Potency [5] | outcome [7] | Potency [8]

Oc1ccc(Cc2ccc(O)cc2)cc1
inactive: Potency [1] | outcome [2] | outcome [3] | Potency [4] | Potency [9] | Potency [5] | outcome [7] | Potency [8]

COc1cc(CC(C)N)cc(OC)c1OC (stereo unspecified)
inactive: Potency [1] | outcome [2] | outcome [3] | Potency [4] | Potency [9] | Potency [5] | Potency [6] | outcome [7] | Potency [8]

COc1ccccc1OC
inactive: Potency [1] | outcome [2] | outcome [3] | Potency [4] | Potency [9] | Potency [5] | Potency [6] | outcome [7] | Potency [8]

C=CC=O
inactive: Potency [1] | outcome [10] | outcome [3] | Potency [4] | Potency [5] | Potency [6] | outcome [7]

C/C=C/CC#N
inactive: Potency [1] | outcome [2] | outcome [3] | Potency [4] | Potency [9] | Potency [5] | Potency [6] | outcome [7]

O=CCCl
inactive: Potency [1] | outcome [2] | outcome [3] | Potency [4] | Potency [9] | Potency [5] | outcome [7] | Potency [8]

Clc1cc2c(cc1Cl)Oc1cc(Cl)c(Cl)cc1O2
inactive: viability change, negative = cytotoxic [1] 2.97% [at 0.281 µM] | activation [2] -0.0516% [at 0.281 µM] | activation [3] -5.12% [at 0.281 µM] | activity change, negative = cytotoxicity [4] -1.54% [at 0.281 µM] | activity, negative = cytotoxicity [9] 0.49% [at 0.349 µM] | activity change, negative = inhibition [5] 16.4% [at 0.35 µM] | viability change, negative = cytotoxic [6] -6.16% [at 0.29 µM] | activation [7] 0.434% [at 0.29 µM] | activation [8] 5.21% [at 0.29 µM]
